# Inconclusive results are not listed. Activity calls are given as the source filed them. Calls come from the whole dose curve; as a rule, active = well fitted inhibition curve with a large enough effect; inconclusive = small, poorly fitted or top-dose-only effect; inactive = no such curve, though single readings can be large or run the other way.
# Assay: qHTS Assay for Lipid Storage Modulators: 3T3L1 Assay against Probe and Analogs
# Conditions: 3T3-L1 lipid droplets, BODIPY imaging, oleic acid, 18-24 h; series mostly up to 46.1 µM; activity change, negative = decreased lipid storage: at the top concentration
# Excerpt: Storing lipids as a reservoir for energy or the anabolism of elementary metabolites is a common feature of probably all cells and is conserved from bacteria to humans. The universal cellular lipid storage organelle is the so-called lipid storage droplet (LD). Although ubiquitous, LDs share a simple structure composed of a hydrophobic core that harbors the storage lipids, which is shielded by a droplet-specific phospholipid monolayer to which proteins are attached. The current model of LD biogenesis involves an incorporation of the lipid core into the membrane leaflets of the endoplasmic reticulum (ER) followed by a subsequent budding-like maturation of a LD, which ultimately pinches off. Once released, LD volume can increase by localized lipogenesis or fusion of existing droplets. Storage lipids are re-mobilized enzymatically by lipase activity. Lipase regulation in the adipocyte is heavily studied and involves multiple components including catecholamine signaling, the LD-associated proteins Perilipin and comparative gene identification-58 (CGI-58) and at least two lipases named hormone sensitive lipase (HSL) and adipocyte triglyceride lipase (ATGL). LD regulation outside of the adipocyte is poorly understood and only few components are known. However, there is an urgent need to learn more about ectopic fat depots as mislocalized storage of lipids, for example in the liver or muscle, is an eminent health problem associated with insulin resistance or the metabolic syndrome. We developed a laser-scanning cytometer assay to enable 1,536-well screening and combined the results of the small molecules screen with an RNAi database based on lipid storage. In this assay we tested analogs of the probe against a mammalian cell line (3T3L1), to see if these small molecules could disrupt lipid storage. NIH Molecular Libraries Probe Production Centers Network [MLPCN] NIH Chemical Genomics Center [NCGC] MLPCN Grant: MH085686 Assay Submitter (PI): Mathias Beller, Max-Planck-Institut fur Biophysikalische Chemie
# 3T3L1 cells were obtained from ATCC (CL-173). 4 uL of cells at 1.25 X 105 cell/mL were dispensed into 1536 well Poly-D-Lysine coated black with clear bottom imaging plates (Corning, #7356) to obtain 500 cells/well, and cultured at 37 °C, 95% humidity, and 5% CO2 overnight. The culture medium used was OPTI-MEM containing 5% fetal bovine serum (FBS). Triacsin C (Sigma-Aldrich T-4540), an inhibitor of long-chain fatty acyl CoA synthetase that blocks synthesis of triglycerides, was used as a positive control for lipid under-storage. A total of 23 nL of compounds dissolved in DMSO at different concentrations were transferred to the assay plates using a Kalypsys 1536-pin tool, the final DMSO concentration was 0.46%. One microliter of oleic acid at 400 uM (Calbiochem, #4954) was added to induce lipid droplet formation in the cells, and the plates were lidded. After 18-24 hours of incubation at 37 °C, 95% humidity, and 5% CO2, cells were fixed (8 % paraformaldehyde in PBS, 30 min, room temperature), washed three times with PBS, then stained for lipid droplet and nucleus using 4uL of PBS solution containing BODIPY lipid dye 493/503 (1:2000 dilution, Life Technologies, #3922) and Hoechst 33342 (1:1000, Life Technologies, #H3570) with Washer dispenser EL406(Biotek). Images were acquired using InCell 2000 (GE). Number of cells, number of lipids and sizes of lipids were analysis using GE Investigator software.
Structure (SMILES),Potency,"activity change, negative = decreased lipid storage"
COc1cc(C)c(Sc2cnc(NC(=O)c3ccc(CNC(C)C(C)(C)C)cc3)s2)cc1C(=O)N1CCN(C(C)=O)CC1 (stereo not given),3.32 µM (active),–
O=C(Cc1ccccc1)NC1CCCc2c1cnn2-c1ccc(F)cc1F (stereo not given),–,-11.1% (inactive)
CCOc1ccc(CCNC(=O)c2cc3sccc3n2Cc2ccccn2)cc1OCC,0.0235 µM (active),–
O=C(NC1CCCc2c1cnn2-c1ccc(F)cc1F)c1ccc(C(=O)c2ccccc2)cc1 (stereo not given),–,36.4% (inactive)
O=C(NC1CCCc2c1cnn2-c1ccc(F)cc1F)c1ccccn1 (stereo not given),inactive,–
CCOC(=O)C1CCN(C(=O)C(C)(C)NC(=O)Nc2ccc(N)cc2)CC1,–,17.4% (inactive)
Cc1cc(SCc2sc(-c3ccc(C(F)(F)F)cc3)nc2C)ccc1OCC(=O)O,–,28% (inactive)
CCOc1ccc(CCNC(=O)c2ccc3[nH]ccc3c2)cc1OCC,–,8.17% [at 38.8 µM] (inactive)
O=C(NC1CCCc2c1cnn2-c1ccc(F)cc1F)c1ccc(C2(C(F)(F)F)N=N2)cc1 (stereo not given),–,78.7% (inactive)
CC(C)(C)OC(=O)NCCOCCOCCOc1cccc(-n2ncc3c2CCCC3NC(=O)c2ccccn2)c1 (stereo not given),–,47% (inactive)
CN(C)CC(=O)NC1CCCc2c1cnn2-c1ccc(F)cc1F (stereo not given),–,-13.8% (inactive)
CCOc1ccc(CCNC(=O)c2cc3sccc3n2C)cc1OCC,–,-54.4% (inactive)
CC(C)(C)OC(=O)NCCOCCOCCOc1ccc(-n2ncc3c2CCCC3NC(=O)c2ccccn2)cc1 (stereo not given),–,44.9% (inactive)
O=C(NC1CCCc2c1cnn2-c1ccc(F)cc1F)c1cccc(=O)[nH]1 (stereo not given),–,27.2% (inactive)
CCOc1ccc(CCNC(=O)c2cc3sccc3[nH]2)cc1OCC,4.69 µM (active),–
CCOC(=O)C1CCN(C(=O)C(C)(C)NC(=O)Nc2ccc3c(c2)CCC3)CC1,–,-38.5% (inactive)
O=C(NC1CCCc2c1cnn2-c1ccc(F)cc1F)c1ccncc1 (stereo not given),–,63.1% (inactive)
CCOc1ccc(CCNC(=O)c2ccc(N3N=C(C)CC3=O)cc2)cc1OCC,–,-22.6% (inactive)
O=C(c1cc2sccc2n1Cc1ccccc1)N(CCc1ccc(O)c(O)c1)Cc1ccccc1,–,36.2% (inactive)
O=C(O)CCc1ccc(NCc2cccc(Oc3ccccc3)c2)cc1,–,-49.7% (inactive)

Structure (SMILES),Potency,"activity change, negative = decreased lipid storage"
O=C(Nc1cccc2nn(-c3ccc(F)cc3)cc12)c1ccccn1,–,55.5% (inactive)
O=C(NCCc1ccc(O)c(O)c1)c1cc2sccc2n1Cc1ccccc1,–,7.56% (inactive)
Cc1cn(-c2cc(NC(=O)c3ccc(C)c(Nc4nccc(-c5cccnc5)n4)c3)cc(C(F)(F)F)c2)cn1,–,-41.8% (inactive)
O=C(NCCc1ccc2c(c1)OCO2)c1cc2sccc2[nH]1,–,37.4% [at 38.8 µM] (inactive)
C[C@@H](NCCCc1cccc(C(F)(F)F)c1)c1cccc2ccccc12,–,-104% (inactive)
CCOc1ccc(CCNC(=O)c2cc3ccccc3n2Cc2ccc(Cl)c(F)c2)cc1OCC,0.0187 µM (active),–
CCOC(=O)C1CCN(C(=O)C(C)(C)NC(=O)Nc2cccc(-c3csc(C)n3)c2)CC1,–,-27.4% (inactive)
O=C(Nc1cccc2c1cnn2-c1ccc(F)cc1)c1ccccn1,–,11.2% (inactive)
CCOC(=O)C1CCN(C(=O)C2(NC(=O)Nc3ccccc3Cl)CC2)CC1,–,-13.9% (inactive)
O=C(NC1CCCc2c1cnn2-c1ccc(O)cc1)c1ccccn1 (stereo not given),–,-19.4% (inactive)
O=C(NC1CCCc2c1cnn2-c1ccc(F)cc1F)c1cnon1 (stereo not given),–,-9.25% (inactive)
CN(C)Cc1ccc(-c2nc3cccc4c3n2CCNC4=O)cc1,–,-43.8% (inactive)
CCOc1ccc(CCNC(=O)c2cc3sccc3n2C(C)C)cc1OCC,0.0296 µM (active),–
O=C(NC1CCCc2c1cnn2-c1cccc(O)c1)c1ccccn1 (stereo not given),–,15.9% (inactive)
CCOC(=O)C1CCN(C(=O)C(C)(C)NC(=O)Nc2ccc([N+](=O)[O-])cc2)CC1,–,3.82% (inactive)
O=C(NC1CCCc2c1cnn2-c1ccc(F)cc1F)c1ccn[nH]1 (stereo not given),–,-26.1% (inactive)
O=C(O)c1cccc(-c2noc(-c3ccccc3F)n2)c1,2.64 µM (active),–
COc1ccc(-n2ncc3c2CCCC3NC(=O)c2ccccn2)cc1 (stereo not given),–,11.4% (inactive)
CCOC(=O)C1CCN(C(=O)C(C)(C)NC(=O)Nc2ccc(OC)c(Cl)c2)CC1,–,-43.9% (inactive)
CCOC(=O)C1CCN(C(=O)C(C)(C)NC(=O)Nc2ccc3sccc3c2)CC1,–,-36.1% (inactive)
